Test results taken from PMC5349851, “Combinatorial bZIP dimers display complex DNA-binding specificity landscapes”.

target: FOS;CEBPG (Homo sapiens;Homo sapiens, UniProt P01100;P53567 128-201;52-130, |); assay: SELEX-seq (CSI, HT-SELEX, round 3); SELEX-seq: 1x PBS (10 mM phosphate, 137 mM NaCl, 2.7 mM KCl) pH 7.6, 2.5 mM DTT, 50 ng/ul poly dI-dC, 0.1% BSA, 50 nM biotinylated bZIP (1:3 with partner for heterodimers), 100 nM library, room temperature, 1 h, 3 rounds; high values mean tight binding; settings: protein: recombinant;recombinant; copies: 1;1; dsDNA, one strand shown
Sequence (P01100 other isoform, or with tags, fused parts or gaps |): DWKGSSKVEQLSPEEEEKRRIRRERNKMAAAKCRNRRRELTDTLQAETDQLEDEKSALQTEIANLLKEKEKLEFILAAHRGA

Sequence | binding signal
ATGACGGAAT | 0.0215 relative CSI intensity (max = 1)
ATGATGCAAT | 0.64 relative CSI intensity (max = 1)
ATGACGTCAT | 0.508 relative CSI intensity (max = 1)
ATGACGCAAT | 0.92 relative CSI intensity (max = 1)
CCTGACGTCA | 0.0189 relative CSI intensity (max = 1)
ATGACGTAAT | 0.482 relative CSI intensity (max = 1)

target: T1, CEBPG;CEBPG (Homo sapiens;Homo sapiens, UniProt P53567;P53567 52-130;52-130, |); assay: as above; settings: protein: recombinant;recombinant; copies: 1;1; dsDNA, one strand shown
T1 sequence 1: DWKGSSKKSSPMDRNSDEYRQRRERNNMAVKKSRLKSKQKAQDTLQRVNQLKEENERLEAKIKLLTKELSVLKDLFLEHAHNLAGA
T1 sequence 2: T1 sequence 1

Sequence | binding signal
ATGATGCAAT | 0.133 relative CSI intensity (max = 1)
ATGACGTCAT | 0.00362 relative CSI intensity (max = 1)
ATGACGCAAT | 0.307 relative CSI intensity (max = 1)
ATGACGTAAT | 0.0508 relative CSI intensity (max = 1)

target: CEBPA;CEBPA (Homo sapiens;Homo sapiens, UniProt P49715;P49715 273-345;273-345, |); assay: as above; settings: protein: recombinant;recombinant; copies: 1;1; dsDNA, one strand shown
Sequence (P49715 other isoform, or with tags, fused parts or gaps |, chain 1 of 2): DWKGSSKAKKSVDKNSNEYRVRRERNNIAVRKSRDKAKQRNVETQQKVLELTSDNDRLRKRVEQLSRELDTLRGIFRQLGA
Sequence (P49715 other isoform, or with tags, fused parts or gaps |, chain 2 of 2): as the sequence (P49715 other isoform, or with tags, fused parts or gaps |, chain 1 of 2) above

Sequence | binding signal
ATGATGCAAT | 0.124 relative CSI intensity (max = 1)
ATGACGTCAT | 0.015 relative CSI intensity (max = 1)
ATGACGCAAT | 0.292 relative CSI intensity (max = 1)
ATGACGTAAT | 0.0784 relative CSI intensity (max = 1)

target: JUN;ATF3 (Homo sapiens;Homo sapiens, UniProt P05412;P18847 243-316;77-150, |); assay: as above; settings: protein: recombinant;recombinant; copies: 1;1; dsDNA, one strand shown
Sequence (P05412 other isoform, or with tags, fused parts or gaps |): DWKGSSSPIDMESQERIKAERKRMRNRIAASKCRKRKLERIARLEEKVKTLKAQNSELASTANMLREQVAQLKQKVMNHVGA

Sequence | binding signal
ATGACGGAAT | 0.0994 relative CSI intensity (max = 1)
ATGATGCAAT | 0.136 relative CSI intensity (max = 1)
ATGACGTCAT | 0.367 relative CSI intensity (max = 1)
ATGACGCAAT | 0.267 relative CSI intensity (max = 1)
CCTGACGTCA | 0.177 relative CSI intensity (max = 1)
ATGACGTAAT | 0.313 relative CSI intensity (max = 1)

target: JUN;JUN (Homo sapiens;Homo sapiens, UniProt P05412;P05412 243-316;243-316, |); assay: as above; settings: protein: recombinant;recombinant; copies: 1;1; dsDNA, one strand shown
Sequence (P05412 other isoform, or with tags, fused parts or gaps |, chain 1 of 2): as the sequence (P05412 other isoform, or with tags, fused parts or gaps |) above
Sequence (P05412 other isoform, or with tags, fused parts or gaps |, chain 2 of 2): as the sequence (P05412 other isoform, or with tags, fused parts or gaps |) above

Sequence | binding signal
ATGACGGAAT | 0.0116 relative CSI intensity (max = 1)
ATGATGCAAT | 0.00263 relative CSI intensity (max = 1)
ATGACGTCAT | 1 relative CSI intensity (max = 1)
ATGACGCAAT | 0.0387 relative CSI intensity (max = 1)
CCTGACGTCA | 0.0544 relative CSI intensity (max = 1)
ATGACGTAAT | 0.091 relative CSI intensity (max = 1)

target: ATF4;CEBPG (Homo sapiens;Homo sapiens, UniProt P18848;P53567 269-346;52-130, |); assay: as above; settings: protein: recombinant;recombinant; copies: 1;1; dsDNA, one strand shown
Sequence (P18848 other isoform, or with tags, fused parts or gaps |): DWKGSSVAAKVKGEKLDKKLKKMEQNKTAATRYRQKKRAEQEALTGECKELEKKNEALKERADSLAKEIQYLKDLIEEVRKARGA

Sequence | binding signal
ATGACGGAAT | 0.0162 relative CSI intensity (max = 1)
ATGATGCAAT | 0.965 relative CSI intensity (max = 1)
ATGACGTCAT | 0.465 relative CSI intensity (max = 1)
ATGACGCAAT | 1 relative CSI intensity (max = 1)
CCTGACGTCA | 0.0346 relative CSI intensity (max = 1)
ATGACGTAAT | 0.652 relative CSI intensity (max = 1)

target: ATF4;CEBPA (Homo sapiens;Homo sapiens, UniProt P18848;P49715 269-346;273-345, |); assay: as above; settings: protein: recombinant;recombinant; copies: 1;1; dsDNA, one strand shown
Sequence (P18848 other isoform, or with tags, fused parts or gaps |, chain 1 of 2): as the sequence (P18848 other isoform, or with tags, fused parts or gaps |) above
Sequence (P49715 other isoform, or with tags, fused parts or gaps |, chain 2 of 2): as the sequence (P49715 other isoform, or with tags, fused parts or gaps |, chain 1 of 2) above

Sequence | binding signal
ATGACGGAAT | 0.133 relative CSI intensity (max = 1)
ATGATGCAAT | 1 relative CSI intensity (max = 1)
ATGACGTCAT | 0.584 relative CSI intensity (max = 1)
ATGACGCAAT | 0.929 relative CSI intensity (max = 1)
CCTGACGTCA | 0.127 relative CSI intensity (max = 1)
ATGACGTAAT | 0.695 relative CSI intensity (max = 1)

target: ATF4;ATF4 (Homo sapiens;Homo sapiens, UniProt P18848;P18848 269-346;269-346, |); assay: as above; settings: protein: recombinant;recombinant; copies: 1;1; dsDNA, one strand shown
Sequence (P18848 other isoform, or with tags, fused parts or gaps |, chain 1 of 2): as the sequence (P18848 other isoform, or with tags, fused parts or gaps |) above
Sequence (P18848 other isoform, or with tags, fused parts or gaps |, chain 2 of 2): as the sequence (P18848 other isoform, or with tags, fused parts or gaps |) above

Sequence | binding signal
ATGACGTCAT | 1 relative CSI intensity (max = 1)
CCTGACGTCA | 0.0219 relative CSI intensity (max = 1)
ATGACGTAAT | 0.00204 relative CSI intensity (max = 1)

target: T2, BATF3;ATF3 (Homo sapiens;Homo sapiens, UniProt Q9NR55;P18847 26-99;77-150, |); assay: as above; settings: protein: recombinant;recombinant; copies: 1;1; dsDNA, one strand shown
T2 sequence 1: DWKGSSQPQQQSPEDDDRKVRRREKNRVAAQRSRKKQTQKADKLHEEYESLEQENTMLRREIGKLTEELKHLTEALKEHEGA
T2 sequence 2: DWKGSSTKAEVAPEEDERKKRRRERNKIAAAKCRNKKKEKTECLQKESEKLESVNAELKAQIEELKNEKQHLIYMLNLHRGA

Sequence | binding signal
ATGACGGAAT | 0.00122 relative CSI intensity (max = 1)
ATGATGCAAT | 0.00189 relative CSI intensity (max = 1)
ATGACGTCAT | 0.146 relative CSI intensity (max = 1)
ATGACGCAAT | 0.00445 relative CSI intensity (max = 1)
CCTGACGTCA | 0.0499 relative CSI intensity (max = 1)
ATGACGTAAT | 0.0292 relative CSI intensity (max = 1)

target: BATF3;ATF4 (Homo sapiens;Homo sapiens, UniProt Q9NR55;P18848 26-99;269-346, |); assay: as above; settings: protein: recombinant;recombinant; copies: 1;1; dsDNA, one strand shown

Sequence | binding signal
ATGACGGAAT | 0.00174 relative CSI intensity (max = 1)
ATGATGCAAT | 0.00441 relative CSI intensity (max = 1)
ATGACGTCAT | 0.748 relative CSI intensity (max = 1)
ATGACGCAAT | 0.00858 relative CSI intensity (max = 1)
CCTGACGTCA | 0.0241 relative CSI intensity (max = 1)
ATGACGTAAT | 0.048 relative CSI intensity (max = 1)

target: T3, BATF3;BATF3 (Homo sapiens;Homo sapiens, UniProt Q9NR55;Q9NR55 26-99;26-99, |); assay: as above; settings: protein: recombinant;recombinant; copies: 1;1; dsDNA, one strand shown
T3 sequence 1: T2 sequence 1
T3 sequence 2: T2 sequence 1

Sequence | binding signal
ATGACGTCAT | 0.904 relative CSI intensity (max = 1)
ATGACGCAAT | 0.00125 relative CSI intensity (max = 1)
CCTGACGTCA | 0.0069 relative CSI intensity (max = 1)
ATGACGTAAT | 0.0127 relative CSI intensity (max = 1)

target: T4, ATF2;ATF2 (Homo sapiens;Homo sapiens, UniProt P15336;P15336 343-417;343-417, |); assay: as above; settings: protein: recombinant;recombinant; copies: 1;1; dsDNA, one strand shown
T4 sequence 1: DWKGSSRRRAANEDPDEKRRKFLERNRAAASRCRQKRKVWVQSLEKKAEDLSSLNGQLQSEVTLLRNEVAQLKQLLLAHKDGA
T4 sequence 2: T4 sequence 1

Sequence | binding signal
ATGACGGAAT | 0.0134 relative CSI intensity (max = 1)
ATGATGCAAT | 0.00515 relative CSI intensity (max = 1)
ATGACGTCAT | 1 relative CSI intensity (max = 1)
ATGACGCAAT | 0.0881 relative CSI intensity (max = 1)
CCTGACGTCA | 0.144 relative CSI intensity (max = 1)
ATGACGTAAT | 0.289 relative CSI intensity (max = 1)

target: T5, XBP1;XBP1 (Homo sapiens;Homo sapiens, UniProt P17861;P17861 61-138;61-138, |); assay: as above; settings: protein: recombinant;recombinant; copies: 1;1; dsDNA, one strand shown
T5 sequence 1: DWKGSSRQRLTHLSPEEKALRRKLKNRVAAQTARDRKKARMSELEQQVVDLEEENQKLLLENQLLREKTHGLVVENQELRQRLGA
T5 sequence 2: T5 sequence 1

Sequence | binding signal
ATGACGTCAT | 0.222 relative CSI intensity (max = 1)
ATGACGCAAT | 0.00105 relative CSI intensity (max = 1)
ATGACGTAAT | 0.00422 relative CSI intensity (max = 1)

target: T6, DBP;DBP (Homo sapiens;Homo sapiens, UniProt Q10586;Q10586 246-324;246-324, |); assay: as above; settings: protein: recombinant;recombinant; copies: 1;1; dsDNA, one strand shown
T6 sequence 1: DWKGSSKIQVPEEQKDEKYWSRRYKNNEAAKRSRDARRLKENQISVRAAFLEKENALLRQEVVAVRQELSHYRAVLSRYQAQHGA
T6 sequence 2: T6 sequence 1

Sequence | binding signal
ATGATGCAAT | 0.00594 relative CSI intensity (max = 1)
ATGACGTCAT | 0.0564 relative CSI intensity (max = 1)
ATGACGCAAT | 0.0702 relative CSI intensity (max = 1)
ATGACGTAAT | 0.487 relative CSI intensity (max = 1)

target: T7, JUNB;ATF3 (Homo sapiens;Homo sapiens, UniProt P17275;P18847 259-332;77-150, |); assay: as above; settings: protein: recombinant;recombinant; copies: 1;1; dsDNA, one strand shown
T7 sequence 1: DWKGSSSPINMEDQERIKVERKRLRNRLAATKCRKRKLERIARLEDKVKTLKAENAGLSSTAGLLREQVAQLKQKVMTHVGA
T7 sequence 2: T2 sequence 2

Sequence | binding signal
ATGACGGAAT | 0.00128 relative CSI intensity (max = 1)
ATGACGTCAT | 1 relative CSI intensity (max = 1)
ATGACGCAAT | 0.0139 relative CSI intensity (max = 1)
CCTGACGTCA | 0.031 relative CSI intensity (max = 1)
ATGACGTAAT | 0.166 relative CSI intensity (max = 1)

target: T8, JUNB;CEBPG (Homo sapiens;Homo sapiens, UniProt P17275;P53567 259-332;52-130, |); assay: as above; settings: protein: recombinant;recombinant; copies: 1;1; dsDNA, one strand shown
T8 sequence 1: T7 sequence 1
T8 sequence 2: T1 sequence 1

Sequence | binding signal
ATGACGGAAT | 0.00175 relative CSI intensity (max = 1)
ATGATGCAAT | 0.252 relative CSI intensity (max = 1)
ATGACGTCAT | 0.0649 relative CSI intensity (max = 1)
ATGACGCAAT | 0.308 relative CSI intensity (max = 1)
CCTGACGTCA | 0.00362 relative CSI intensity (max = 1)
ATGACGTAAT | 0.17 relative CSI intensity (max = 1)

target: JUNB;JUN (Homo sapiens;Homo sapiens, UniProt P17275;P05412 259-332;243-316, |); assay: as above; settings: protein: recombinant;recombinant; copies: 1;1; dsDNA, one strand shown
Sequence (P05412 other isoform, or with tags, fused parts or gaps |): as the sequence (P05412 other isoform, or with tags, fused parts or gaps |) above

Sequence | binding signal
ATGACGGAAT | 0.0196 relative CSI intensity (max = 1)
ATGATGCAAT | 0.0548 relative CSI intensity (max = 1)
ATGACGTCAT | 0.769 relative CSI intensity (max = 1)
ATGACGCAAT | 0.0103 relative CSI intensity (max = 1)
CCTGACGTCA | 0.0172 relative CSI intensity (max = 1)
ATGACGTAAT | 0.0997 relative CSI intensity (max = 1)

target: JUNB;ATF4 (Homo sapiens;Homo sapiens, UniProt P17275;P18848 259-332;269-346, |); assay: as above; settings: protein: recombinant;recombinant; copies: 1;1; dsDNA, one strand shown
Sequence (P18848 other isoform, or with tags, fused parts or gaps |): as the sequence (P18848 other isoform, or with tags, fused parts or gaps |) above

Sequence | binding signal
ATGACGTCAT | 1 relative CSI intensity (max = 1)
ATGACGCAAT | 0.0028 relative CSI intensity (max = 1)
CCTGACGTCA | 0.0113 relative CSI intensity (max = 1)
ATGACGTAAT | 0.0439 relative CSI intensity (max = 1)

target: T9, JUNB;BATF3 (Homo sapiens;Homo sapiens, UniProt P17275;Q9NR55 259-332;26-99, |); assay: as above; settings: protein: recombinant;recombinant; copies: 1;1; dsDNA, one strand shown
T9 sequence 1: T7 sequence 1
T9 sequence 2: T2 sequence 1

Sequence | binding signal
ATGACGGAAT | 0.00175 relative CSI intensity (max = 1)
ATGATGCAAT | 0.00368 relative CSI intensity (max = 1)
ATGACGTCAT | 1 relative CSI intensity (max = 1)
ATGACGCAAT | 0.026 relative CSI intensity (max = 1)
CCTGACGTCA | 0.0239 relative CSI intensity (max = 1)
ATGACGTAAT | 0.0919 relative CSI intensity (max = 1)

target: T10, JUNB;ATF2 (Homo sapiens;Homo sapiens, UniProt P17275;P15336 259-332;343-417, |); assay: as above; settings: protein: recombinant;recombinant; copies: 1;1; dsDNA, one strand shown
T10 sequence 1: T7 sequence 1
T10 sequence 2: T4 sequence 1

Sequence | binding signal
ATGACGTCAT | 1 relative CSI intensity (max = 1)
ATGACGCAAT | 0.00356 relative CSI intensity (max = 1)
CCTGACGTCA | 0.0143 relative CSI intensity (max = 1)
ATGACGTAAT | 0.151 relative CSI intensity (max = 1)
